± gives the standard deviation.
The sequences below were run on MILI (PIWIL2) piRISC loaded with L1MC piRNA (26 nt) (assay: pre-steady-state target cleavage rate (min^-1); guide: L1MC piRNA 5'p-UAACUAAAUACUAUGCAAGCUGUAGG; MIWI and MILI are mouse PIWI proteins and EfPiwi is from a freshwater sponge; tags in brackets are library labels; higher = faster piRNA-guided slicing of the target). Conditions: auxiliary factor: none (no GTSF1).
In short: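 The pre-steady-state cleavage rate was obtained by Cleave-'n-Seq with a burst-and-steady-state fit. A transcribed, DNA-blocked target RNA library (0.1 nM) was mixed with 1 nM active affinity-purified piRISC carrying one synthetic guide, with or without 500 nM GTSF1 partner protein, in HEPES–potassium acetate buffer at 33 °C for 0–8 or 0–960 min. Uncleaved targets were sequenced and normalised to depth and to weakly complementary targets, with three trials pooled and k3 capped at 0.0001 min^-1.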
For UCCUGGUACAGCUUGCAUAGUAUUUAGUCUA, the “pre-steady-state target cleavage rate” value was 0.00783 ± 0.0041. With UCCUGGAUGUGCUUGGAUAGUAUAUAGUUA the “pre-steady-state target cleavage rate” value was 0.00335 ± 0.0032. For UCCUGGAUGAGCAUGCAUAGUAUUAAGUUA, the “pre-steady-state target cleavage rate” value was 0.00547 ± 0.0024. UCCUGCUACAGCUUGCAUGUAUUUAGUUA was tested, and the “pre-steady-state target cleavage rate” value was 0.00362 ± 0.0023. For UCCUGGAUGUGCUUGCAUACAAUUUAGUUA, the “pre-steady-state target cleavage rate” value was 0.0028 ± 0.0024. In the case of UCCUGGAUGUCGAACCAAAGUAUUUUGUUA, the “pre-steady-state target cleavage rate” value is reported as under 0.0001. For UCCUGGAUGUGCUUGCAUAGUAUUUUAGUUA, the “pre-steady-state target cleavage rate” value was 0.0102 ± 0.0031. In the case of UCCUGGAUGACCUUGCAUAGUAUAUAGUUA, the “pre-steady-state target cleavage rate” value is reported as 0.00397 ± 0.0031. For UCCUGGAUGUCCAUGCAUAGUAUUUAGUUA, the “pre-steady-state target cleavage rate” value was 0.00432 ± 0.0026. UCCUGGUACAGCUUGCUUUGUAUUUAGUUA was tested, and the “pre-steady-state target cleavage rate” value was 0.0068 ± 0.0025. In the case of UCCUGGAUGUGCUUGCAAAGUAUAUAGUUA, the “pre-steady-state target cleavage rate” value is reported as 0.00311 ± 0.0024. In the case of UCCUGCUACAGCUUGCAUUGUAUAUAGUUA, the “pre-steady-state target cleavage rate” value is reported as 0.00483 ± 0.0018. UCCUGGAUGUCCUUGCAUACUAUUUAGUUA was tested, and the “pre-steady-state target cleavage rate” value was 0.00339 ± 0.0025. UCCUGGAUGUCGUAGCAUAGUAUUAAGUUA was tested, and the “pre-steady-state target cleavage rate” value was 0.00246 ± 0.0024. With UCCUGGAUGUCGAUGGAUAGUAUUUAGUUA the “pre-steady-state target cleavage rate” value was 0.00383 ± 0.0027. For UCCUGGAUGUCCUUGCAUACUUUUUAGUUA, the “pre-steady-state target cleavage rate” value was 0.0024 ± 0.0022.

From the supplement of paper PMC10338343
